This note sets out measurements from PubChem BioAssay (NCATS).

Test [1] in a line: NFAT Signaling Pathway (AID 444).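 Note: carbachol stimulus at about its EC50 of 1 µM final; % is set by controls: 0 for no effect and ±100 for the full control effect.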 The following applies: Jurkat NFAT-bla M1, carbachol, beta-lactamase ratio, 5 h; at 17.2 µM (top of the series) unless noted. In a few lines: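 Jurkat cells with NFAT-driven β-lactamase reporter and co-expressed M1 receptor, stimulated with carbachol (final 1 uM, ~EC50), compound titration, 5 h at 37 °C. CCF4 loaded 1 h at RT; 460/530 nm ratio gave %activity and AC50.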

Test [2] is described as follows: Stat Signaling Pathway (AID 446).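 Note: ME-180 cervical cancer cells given 40 pM IL-6 alongside compound; SIE-controlled beta-lactamase reporter measured as 460/530 nm FRET emission ratio; % is set by controls: 0 for no effect and ±100 for the full control effect.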 The settings on record: ME-180 (cervical carcinoma) SIE beta-lactamase reporter, IL-6 stimulated, 5 h; at 17.2 µM (top of the series) unless noted. In a few lines: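 Emission at 460 and 530 nm (excitation 405 nm) reports SIE-controlled beta-lactamase in ME-180 cells. Cells received compound with 40 pM IL-6 for 5 hrs at 37 C; data scaled between 300 pM IL-6 and 125 nM JAK-inhibitor controls.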

The target in test [3] is Glucocorticoid receptor (Homo sapiens) (UniProt P04150). Briefly: GR-GFP Redistribution (AID 450;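 active = compounds whose dose series gives a full or clear partial fitted curve of increased nuclear translocation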; note: potency is the fitted concentration of half-maximal effect). The following applies: U2OS GR-GFP nuclear translocation, laser cytometry, 2 h; series mostly up to 20.6 µM.
Chain of Glucocorticoid receptor (Homo sapiens) (P04150 whole entry, looked up): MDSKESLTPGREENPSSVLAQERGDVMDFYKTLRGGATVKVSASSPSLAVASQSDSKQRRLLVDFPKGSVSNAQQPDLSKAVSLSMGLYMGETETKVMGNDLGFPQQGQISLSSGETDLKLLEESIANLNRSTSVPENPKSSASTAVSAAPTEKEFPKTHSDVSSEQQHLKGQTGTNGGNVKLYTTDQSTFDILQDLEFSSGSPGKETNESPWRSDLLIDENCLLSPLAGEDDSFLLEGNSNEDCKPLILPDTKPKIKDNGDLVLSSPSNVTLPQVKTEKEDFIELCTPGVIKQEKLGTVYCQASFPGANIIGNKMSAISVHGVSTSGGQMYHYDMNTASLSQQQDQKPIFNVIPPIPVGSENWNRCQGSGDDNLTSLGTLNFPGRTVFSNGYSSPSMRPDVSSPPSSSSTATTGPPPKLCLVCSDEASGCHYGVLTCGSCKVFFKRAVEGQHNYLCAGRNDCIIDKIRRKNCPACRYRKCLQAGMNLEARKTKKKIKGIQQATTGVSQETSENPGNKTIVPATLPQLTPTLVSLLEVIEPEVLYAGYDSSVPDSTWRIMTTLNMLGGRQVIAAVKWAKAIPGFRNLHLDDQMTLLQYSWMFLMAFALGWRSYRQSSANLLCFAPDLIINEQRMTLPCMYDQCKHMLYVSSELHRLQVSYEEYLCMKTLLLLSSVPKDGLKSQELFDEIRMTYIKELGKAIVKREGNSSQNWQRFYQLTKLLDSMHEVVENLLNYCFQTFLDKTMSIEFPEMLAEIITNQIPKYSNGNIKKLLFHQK

Values without a mark were called inactive. Inconclusive results are not listed. Calls of active or inactive are those of the source. Unless noted, calls come from the whole dose curve; as a rule, active = well fitted curve in either direction with a large enough effect (not every such curve was filed as active); inconclusive = small, poorly fitted or top-dose-only effect, or another doubt; inactive = flat fitted curve, though single readings scatter.

Consider `Cc1cc(OCCN2CCCCC2)nc2ccccc12`, for which the activity change, negative = inhibition in test [1] was -29.3%. Besides, the activity, negative = inhibition in test [2] is 9.41%. For the same molecule, in test [3], the Potency is more than 20.6 µM.
On the same counts, the results for `CNC(=O)c1cc2c(ccc3ccccc32)oc1=N` are -5.77%, 13.1% and more than 20.6 µM.
For the molecule `CC(C)Cc1nc(N2CCN(C(=O)C(C)C)CC2)c(C#N)c2c1CCC2`, the activity change, negative = inhibition in test [1] was -19.4%. Also, the activity, negative = inhibition in test [2] was 7.39%. In addition, the Potency in test [3] is more than 20.6 µM.
In the case of `Cc1cc(C(F)(F)F)nn1CC(=O)NCC1CCCO1` (configuration not stated), the activity change, negative = inhibition in test [1] is -11%. Further, the activity, negative = inhibition in test [2] was 3.03%. Moreover, the Potency in test [3] was more than 20.6 µM.
Regarding `Cc1ccc(-n2ncc3c(NCc4cccnc4)ncnc32)c(C)c1`, the activity change, negative = inhibition in test [1] is -27.9%. The activity, negative = inhibition in test [2] was -18.9%. For the same molecule, in test [3], the Potency is more than 20.6 µM.
On the same counts, the results for `CCN1CCc2c(C#N)c(N3CCCCC3)nc(N3CCOCC3)c2C1` are -1.02%, 18.4% and more than 20.6 µM.
The like results for `CCC1(C)Cc2ccccc2-c2nc(NCCO)n(-c3ccccc3)c(=O)c21` (configuration not stated) were, in that order, 6.29%, -2.14% and more than 20.6 µM.
In the case of `COCCNc1cc(C)c(C#N)c2nc3ccccc3n12`, the activity change, negative = inhibition in test [1] was 12.9%. The activity, negative = inhibition in test [2] is 4.06%. In addition, the Potency in test [3] was more than 20.6 µM.
For the molecule `Cc1cc(C)n(CC2CC(=O)N(c3ccc(Cl)c(Cl)c3)C2=O)n1` (configuration not stated), in test [1], the activity change, negative = inhibition was -11.5%. Besides, the activity, negative = inhibition in test [2] was 0.577%. Moreover, the Potency in test [3] is more than 20.6 µM.
Turning to `Clc1ccc(-n2ncc3c(NCc4ccccn4)ncnc32)cc1`, the activity change, negative = inhibition in test [1] was -18.5%. In addition, the activity, negative = inhibition in test [2] was -20.2%. Also, the Potency in test [3] was more than 20.6 µM.
Take `Cc1nc2oc(C(=O)c3ccc(Br)cc3)c(N)c2c2c1COC(C)(C)C2`: in test [1], the activity change, negative = inhibition is 27.3%. The activity, negative = inhibition in test [2] was 0.926%. The Potency in test [3] is more than 20.6 µM.
For `Brc1cccc(-c2cnc3n2CCCCC3)c1`, the activity change, negative = inhibition in test [1] is -87.3% (active). Also, the activity, negative = inhibition in test [2] was -10.7%. The Potency in test [3] was more than 20.6 µM.
Consider `COc1cccc(-c2nnc3sc(-c4ccccc4)nn23)c1`, for which the activity change, negative = inhibition in test [1] is -8.12%. The activity, negative = inhibition in test [2] is -8.55%. Also, the Potency in test [3] is more than 20.6 µM.
The like results for `CCOC(=O)c1c(-c2cccs2)csc1NC(=O)c1ccncc1` were, in that order, 27.6%, 1.61% and more than 20.6 µM.
In the case of `COc1cccc(-c2nc(NCc3ccco3)c3ccccc3n2)c1O`, the activity change, negative = inhibition in test [1] is 7.35%. In test [2], the activity, negative = inhibition was -8.59%. Further, the Potency in test [3] was more than 20.6 µM.
Turning to `CC(C)(C)NC(=O)/C=N/O`, the activity change, negative = inhibition in test [1] is 23.2%. In test [2], the activity, negative = inhibition is 3.21%. In addition, in test [3], the Potency is more than 20.6 µM.
Consider `COc1ccccc1Nc1ncc(-c2cccs2)s1`, for which the activity change, negative = inhibition in test [1] was 11.7%. Further, the activity, negative = inhibition in test [2] is -4.45%. In test [3], the Potency is more than 20.6 µM.
Regarding `Cn1c(Cl)nc2c1c(=O)n(Cc1cccc(Br)c1)c(=O)n2C`, in test [1], the activity change, negative = inhibition is -23.7%. Moreover, in test [2], the activity, negative = inhibition is 12.7%. Also, in test [3], the Potency was more than 20.6 µM.
The like results for `CCNCc1cc2cc(C)ccc2[nH]c1=O` were, in that order, -15.2%, 2.05% and more than 20.6 µM.
For `COCCOC(=O)c1c(C)oc2ccc(OC(=O)COc3c(F)c(F)c(F)c(F)c3F)cc12`, the activity change, negative = inhibition in test [1] is -2.9%. Besides, in test [2], the activity, negative = inhibition was 1.17%. Moreover, in test [3], the Potency is more than 20.6 µM.
Consider `N#CC(C(=O)Nc1ccc(Cl)c(Cl)c1)=C1Nc2ccccc2N1`, for which the activity change, negative = inhibition in test [1] is -3.6%. Also, the activity, negative = inhibition in test [2] was -4.82%. Moreover, the Potency in test [3] was more than 20.6 µM.
The like results for `Cc1nc2sc3c(c2c(=O)o1)CC(C)(C)OC3` were, in that order, -10.1%, -8.31% and more than 20.6 µM.
Consider `CCOC(=O)C1CCN(c2nc3ccccc3nc2C(C#N)C(=O)OC(C)C)CC1` (configuration not stated), for which the activity change, negative = inhibition in test [1] is 8.02%. In addition, the activity, negative = inhibition in test [2] was -8.74%. In addition, the Potency in test [3] is more than 20.6 µM.
As for `COC(=O)c1sc(NC(=O)c2oc3ccccc3c2C)nc1C`, in test [1], the activity change, negative = inhibition is -8%. Further, in test [2], the activity, negative = inhibition is 18.1%. In test [3], the Potency is more than 20.6 µM.
